Marburg entry inh – blocks Marburg virus binding to or entry into cells; Marburg virus pseudotyped entry inhibition, cell reporter; Potency, µM (doses to about 37.8 µM), for inactives: at the highest dose activity change, negative = inhibition, usual class: inhibitors; 300,000 compounds, 1.8% hits; calls by dose curve; tested in HEK293 cells; also: potency is read from the fitted curve at half-maximal effect
VACV mCherry inh – vaccinia inhibition (mCherry reporter); Vaccinia virus mCherry reporter infection, fluorescence; Potency, µM (series often up to 36.5 µM), without a hit: at the top dose activity change, negative = inhibition, actives largely listed as inhibitors; 310,000 compounds, 0.63% hits; AID 720579; calls by dose curve; tested in A549 cells; also: potency is read from the fitted curve at half-maximal effect; nearly all actives have a fitted effect of over 35% in size
HCV inh – HCV inhibition; AID 651820; 340,000 compounds, 3.4% hits; Potency, µM (titrated, usually from 41.8 µM), for the others: at the highest dose activity change, negative = inhibition, actives largely listed as inhibitors; Huh7.5.1 HCVcc-Cre infection, luciferase reporter, 44 h; active = well fitted inhibition curve with a large enough effect; inconclusive = small, poorly fitted or top-dose-only effect, or another doubt; inactive = no such curve, though single readings can be large or run the other way; also: potency is read from the fitted curve at half-maximal effect
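Antiviral activity was scored by luciferase reporter output from cells infected with HCVcc-Cre (~0.5 moi) in presence of compound, 44 h infection period, cells seeded 1,000/well 4 h prior.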
HCMV inh – blocks human cytomegalovirus replication. AID 1259415. activity change, negative = inhibition, % at 57.5 µM. HFF cells, HCMV-luciferase reporter, 72 h; stronger effect = lower value. 410,000 compounds, 4.5% hits; in the data active = activity change below about -60%; inconclusive = no clear call, values can overlap the other calls; inactive = above about -39%
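Luciferase read-out from HCMV-luciferase-infected HFFs (MOI 1 PFU/cell) 72 h post infection at 37C; compounds added after 16 h cell attachment; activity normalized between buffer-only basal and Salinomycin (10uM) inhibitor controls.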
LASV entry inh – Lassa virus entry inhibition; AID 540256; 300,000 compounds, 1.2% hits; Potency, µM (titrated, usually from 37.9 µM), for inactives: top-dose activity change, negative = inhibition, hits mostly inhibitors; Lassa virus pseudotype entry inhibition, cell reporter; calls by dose curve; tested in HEK293 cells; also: potency is read from the fitted curve at half-maximal effect; nearly all actives have a fitted effect of over 50% in size
VACV Venus inh – vaccinia inhibition (Venus reporter); Vaccinia virus Venus reporter expression, fluorescence; Potency, µM (series often up to 36.5 µM), for the others: at the highest dose activity change, negative = inhibition, actives largely listed as inhibitors; 330,000 compounds, 0.46% hits; AID 720580; calls by dose curve; tested in A549 cells; also: potency is read from the fitted curve at half-maximal effect; nearly all actives have a fitted effect of over 30% in size
Active calls of the source: *; i = inactive; ? = inconclusive; · = not tested or not shown; ! = not confirmed by another sample; [ ] = dose if it differs, or a comment. Most compounds without a hit are left out; they make up all but 7.8% or so of the library. % is scaled to controls: 0 for no effect and ±100 for the full control effect.

SMILES	Marburg entry inh	VACV mCherry inh	HCV inh	HCMV inh	LASV entry inh	VACV Venus inh
O=C(CCN1CCc2ccccc21)c1ccc2c(c1)OCCO2	?	-9%	?	22	-23%	-4%
CCOc1ccc(NC(=O)COc2ccc(C(=O)NCc3cccnc3)cc2OC)cc1	-7%	-3%	?	4	-3%	-10%
Cc1ccc(-c2[nH]ncc2CNC(C)c2ccccc2)cc1 (stereo not drawn)	·	-9%	·	·	·	-20%
COc1ccc(NC(=O)Cn2nnc(C(=O)NCc3ccccc3)c2N)c(OC)c1	8.2µM*	·	-20%	-13	?	·
Cc1ccc(NC(=O)C2CCN(S(=O)(=O)c3ccc4c(c3)CC(C)N4C(=O)C3CCC3)CC2)nc1 (stereo not drawn)	?	-10%	8.9µM*	-86*	?	?
CC1CCCN(CCOc2ccc3ccccc3c2Br)C1 (stereo not drawn)	?	-23%	11µM*	-83*	?	-23%
CC(C)(C)c1ccc(C(=O)NC(=S)Nc2ccc(N3CCOCC3)cc2)cc1	0.79µM*	-7%	3%	-19	?	-10%
CCOc1ncccc1C(=O)N(C)CC(=O)Nc1ccc(C)cc1	11%	-27%	-11%	5	-3%	-12%
O=C(Nc1ccccc1O)c1ccccc1O	?	·	-29%	-8	?	·
CCC(Sc1nc2ncccc2[nH]1)C(=O)Nc1cccc(OC)c1 (stereo not drawn)	·	-9%	·	9	22%[46.1 µM]	-7%
COc1ccc(C)cc1NC(=O)NCc1ccc2c(c1)CCN2C(=O)c1ccccc1	·	-10%	·	-92*	?	-25%
O=C(NCCc1ccc(Cl)cc1)C1CCC(=O)N(C2CCCCCC2)C1 (stereo not drawn)	-6%[46.1 µM]	i	1%	-61*	5%[46.1 µM]	-12%
Cc1cccc(CNC(=O)CCn2c(=O)c3cccn3c3ccc(F)cc32)c1	·	-9%	·	-85*	5%[46.1 µM]	-9%
Cc1cccc2sc(N(CCN(C)C)C(=O)/C=C/c3cccs3)nc12	?	-26%	?	-77*	?	?
COC(=O)C(Cc1c[nH]c2ccccc12)NC(=O)COc1ccc(Cl)cc1Cl (stereo not drawn)	·	-14%[7.34 µM]	·	140	-18%[46.1 µM]	-6%[7.34 µM]
COc1ccc(Cl)cc1C(=O)Nc1ccccc1N1CCN(C)CC1	?	-15%	?	2	-22%	-26%
Cc1c(Cl)cccc1NC(=O)CSc1ncc2c(n1)-c1ccccc1N(C)S2(=O)=O	·	-6%	·	-31	-19%[46.1 µM]	13%
COc1cc2[nH]c(=O)n(Cc3ccc(C(=O)N4CCN(c5cccc(C)c5C)CC4)cc3)c(=O)c2cc1OC	12%[46.1 µM]	-12%	·	-108*	-2%[46.1 µM]	-14%
O=C(N/N=C1/C[C@@H](O)[C@@H](O)[C@@H]2[C@@H]3C(=O)N(c4cccc(Oc5ccccc5)c4)C(=O)[C@H]3CC[C@H]12)OCc1ccccc1	4%[14.2 µM]	·	·	·	·	·
COc1cc(-c2nccc3[nH]nc(-c4ccccc4)c23)cc(OC)c1OC	·	·	·	-19	·	·
C/C(=N\Nc1nc2ccccc2[nH]1)c1ccc(N2CCOCC2)cc1	?	-18%	?	100	10µM*	-12%
CC(=O)c1sc(-c2ccccc2)cc1N	2%[46.1 µM]	-5%	8.9µM*	19	?	-21%
O=C(CN1CCC(c2nc3ccccc3s2)CC1)N1CCCCC1	·	-7%	?	-62*	·	-23%
O=C(Cn1c(=O)n(-c2cccc(Cl)c2)c(=O)c2sc3ccccc3c21)N1CCCC1	-3%[46.1 µM]	-7%	·	-81*	-19%[46.1 µM]	-9%
CCOC(=O)C1(Cc2cccc(OC)c2)CCN(Cc2ccc(C)s2)CC1	5µM*	-18%	?	-3	4.5µM*	-29%
Nc1ncnc2c1c(I)cn2C1OC(CO)C(O)C1O (stereo not drawn)	·	16µM*!	·	·	·	?
Cc1cc(N2CCN(C)CC2)nc2ccc(NC(=O)Nc3ccc(F)cc3F)cc12	·	-10%	·	?	?	-8%
CCN1CCN(Cc2ccc(NC(=O)c3ccc(C)c(NC(=O)c4c[nH]c5cc(C(F)(F)F)ccc5c4=O)c3)cc2C(F)(F)F)CC1	·	?	?	-98*	·	14µM*

Source: PubChem
